For test [1], the target named is Retinoic acid receptor RXR-alpha (Homo sapiens) (UniProt P19793). As to the kind of experiment: qHTS assay to identify small molecule agonists of the RXR signaling pathway (AID 1159527; calls by dose curve; also: nearly all actives have a fitted effect of over 35% in size; also: potency is read from the fitted curve at half-maximal effect). The essentials: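 GeneBLAzer RXR-alpha-UAS-bla HEK 293T cells in medium with 2% charcoal-stripped FBS, pre-incubated 5 hr at 37 C, then exposed to compounds 16 hr. Beta-lactamase reporter read by FRET substrate, 2 hr room temperature, 460/530 nm emission.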

The nature of test [2]: qHTS assay to identify small molecule agonists of the RXR signaling pathway - cell viability counter screen (AID 1159529). Also: series mostly up to about 77 µM; nearly all actives have a fitted effect of over 50% in size. Put shortly:
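RXR-alpha-UAS-bla HEK 293T cells in medium with 2% charcoal-stripped FBS were preincubated 5 hr, then exposed to compounds for 16 hr at 37 C. Viability was read as CellTiter-Glo luminescence after 30 min at room temperature.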

Test [3] in a line: qHTS assay to identify small molecule antagonists of the retinoid acid receptor (RAR) signaling pathway - cell viability counter screen (AID 1159551). Also: nearly all actives have a fitted effect of over 35% in size. The essentials:
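C3RL4 RARE-luciferase cells, 1,000/well, incubated overnight, then dosed with compound plus 1 uM retinol (final). After 6 hr at 37 C, viability read by CellTiter-Glo ATP luminescence following 30 min at room temperature.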
In general terms: qHTS replaces the single test concentration by a dilution series.

A short description of test [4]: qHTS assay to identify small molecule antagonists of the retinoic acid receptor (RAR) signaling pathway (AID 1159552; also: nearly all actives have a fitted effect of over 50% in size). Put shortly:
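RARE-luc C3RL4 cells; cpds + 1 uM (final) retinol, 6 hr, 37 C/5% CO2; luciferase reagent, 30 min RT, luminescence readout. Inhibitors of retinol-driven signal scored.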

A short description of test [5]: qHTS assay to identify small molecule agonists of the retinoic acid receptor (RAR) signaling pathway (AID 1159553). Also: potency is read from the fitted curve at half-maximal effect. The essentials:
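C3RL4 RARE-luciferase cells were seeded at 1,000/well and grown overnight at 37 C, then exposed to compounds for 6 hr at 37 C, 5% CO2. Luciferase reagent was added and luminescence was read after 30 min at room temperature.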

Test [6] is described as follows: qHTS assay to identify small molecule antagonists of the estrogen related receptor (ERR) signaling pathway from Tox21 library - cell viability counter screen (AID 1224834). Also: nearly all actives have a fitted effect of over 30% in size. The essentials: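 ERR reporter cells, 2,000 per well, rested 6 h, then exposed to compound in DMSO for 17.5 hours at 37 C. Viability read as fluorescence after 30 min with CellTiter-Fluor.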
Test [7] can be described thus: qHTS assay to identify small molecule agonists of the constitutive androstane receptor (CAR) signaling pathway - cell viability counter screen (AID 1224836). Also: series mostly up to about 92 µM; nearly all actives have a fitted effect of over 45% in size. Put shortly: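 HepG2 cells stably carrying hCAR and a CYP2B6-2.2kb reporter were plated 4 h, then given compounds at 15 concentrations plus PK11195 (final 0.75 uM). After 23 h at 37 C, viability was read by CellTiter-Fluor fluorescence.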

The nature of test [8]: qHTS assay to identify small molecule antagonists of the constitutive androstane receptor (CAR) signaling pathway - cell viability counter screen (AID 1224837). Also: series mostly up to about 92 µM; nearly all actives have a fitted effect of over 45% in size. The essentials: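 HepG2 cells stably carrying hCAR and CYP2B6-2.2kb reporter, stimulated with 50 nM CITCO and compounds at 15 concentrations for 23 h at 37 C. Viability measured by CellTiter-Fluor fluorescence.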
Test [9] deals with Nuclear receptor subfamily 1 group I member 3 (Homo sapiens) (UniProt Q14994). As to the kind of experiment: qHTS assay to identify small molecule antagonists of the constitutive androstane receptor (CAR) signaling pathway (AID 1224838). Also: nearly all actives have a fitted effect of over 40% in size. Put shortly: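 HepG2 cells stably carrying hCAR and a CYP2B6-2.2kb luciferase reporter, seeded 4 hrs before compound (15 concentrations). Stimulated with 50 nM CITCO for 24 hr at 37 C. ONE-Glo luminescence read after 30 min at room temperature.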

Test [10] shares this target. The test can be described thus: qHTS assay to identify small molecule agonists of the constitutive androstane receptor (CAR) signaling pathway (AID 1224839). Also: nearly all actives have a fitted effect of over 15% in size. Also: potency is read from the fitted curve at half-maximal effect. The essentials: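 HepG2 cells stably expressing hCAR and a CYP2B6-2.2kb luciferase reporter were treated with compounds at 15 concentrations plus 0.75 uM PK11195 (final) for 24 h at 37 C; luminescence was read after ONE-Glo addition.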

The nature of test [11]: qHTS assay to identify small molecule antagonists of the estrogen related receptor signaling pathway with the pleiotropic PPARgamma coactivator (PGC) from Tox21 10K library - cell viability counter screen (AID 1224840; active = well fitted cell-killing curve with a large enough effect in the repeat runs, not every such curve was filed as active; also: nearly all actives have a fitted effect of over 40% in size). The essentials:
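PGC/ERR cells (2,000/well) plated 6 h, then compound-treated for 17.5 h at 37 C. Viability measured by CellTiter-Fluor fluorescence after 30 min at 37 C, multiplexed with the pathway assay.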

Test [12] deals with Luciferin 4-monooxygenase (Photinus pyralis) (UniProt P08659). The test can be described thus: qHTS assay to identify small molecule inhibitors of firefly luciferase (AID 1224835). Also: series mostly up to about 120 µM; nearly all actives have a fitted effect of over 25% in size. The essentials: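 Biochemical qHTS: compounds run as interplate titrations against purified firefly enzyme, with D-luciferin and ATP each at its KM concentration. Light output recorded by CCD imaging.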

For test [13], the target named is Thyrotropin receptor (Homo sapiens) (UniProt P16473). The test can be described thus: qHTS assay to identify small molecule agonists of the thyroid stimulating hormone receptor (TSHR) signaling pathway (AID 1224843; calls by dose curve; also: nearly all actives have a fitted effect of over 45% in size). Put shortly: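 TSHR-HEK293 cells in agonist mode, 30 min room-temperature step, then cAMP measured by competitive HTRF (cAMP-d2 with anti-cAMP cryptate) after 1 h at room temperature. Tested at 15 concentrations in triplicate.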

The nature of test [14]: qHTS assay to identify small molecule agonists of the estrogen related receptor signaling pathway with the pleiotropic PPARgamma coactivator (PGC) from Tox21 10K library (AID 1224842). Also: nearly all actives have a fitted effect of over 15% in size. Put shortly:
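PGC/ERR reporter cell line, 2,000 cells per well, incubated 6 h at 37 C before 23 nL compound in DMSO was added. After 18 h at 37 C, One-Glo luminescence read following 30 min at room temperature.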

Where “and” joins values, the source holds several entries; their conditions need not be identical. Equal values may be shown once. Results filed as inconclusive are left out. Some compounds were tested as several samples or in several runs, with calls that do not always agree. Calls of active or inactive are those of the source. Unless noted, calls follow the shape of the dose curve; as a rule, active = well fitted curve in the direction sought with a large enough effect in the repeat runs; inconclusive = weak or mixed curves; inactive = no such curve, though single readings can be large; an effect the other way counts as inactive or inconclusive.

Chain of Nuclear receptor subfamily 1 group I member 3 (Homo sapiens) (Q14994 whole entry, looked up): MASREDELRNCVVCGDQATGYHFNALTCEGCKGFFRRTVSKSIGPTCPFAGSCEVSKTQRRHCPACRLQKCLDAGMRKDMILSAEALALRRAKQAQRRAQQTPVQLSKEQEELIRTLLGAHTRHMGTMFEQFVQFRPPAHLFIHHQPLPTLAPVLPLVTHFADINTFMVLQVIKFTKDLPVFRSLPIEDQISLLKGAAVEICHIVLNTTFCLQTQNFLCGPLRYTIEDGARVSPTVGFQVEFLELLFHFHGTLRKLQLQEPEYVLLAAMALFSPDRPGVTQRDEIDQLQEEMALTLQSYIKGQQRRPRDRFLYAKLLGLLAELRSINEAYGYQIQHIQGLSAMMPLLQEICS
Chain of Thyrotropin receptor (Homo sapiens) (P16473 whole entry, looked up): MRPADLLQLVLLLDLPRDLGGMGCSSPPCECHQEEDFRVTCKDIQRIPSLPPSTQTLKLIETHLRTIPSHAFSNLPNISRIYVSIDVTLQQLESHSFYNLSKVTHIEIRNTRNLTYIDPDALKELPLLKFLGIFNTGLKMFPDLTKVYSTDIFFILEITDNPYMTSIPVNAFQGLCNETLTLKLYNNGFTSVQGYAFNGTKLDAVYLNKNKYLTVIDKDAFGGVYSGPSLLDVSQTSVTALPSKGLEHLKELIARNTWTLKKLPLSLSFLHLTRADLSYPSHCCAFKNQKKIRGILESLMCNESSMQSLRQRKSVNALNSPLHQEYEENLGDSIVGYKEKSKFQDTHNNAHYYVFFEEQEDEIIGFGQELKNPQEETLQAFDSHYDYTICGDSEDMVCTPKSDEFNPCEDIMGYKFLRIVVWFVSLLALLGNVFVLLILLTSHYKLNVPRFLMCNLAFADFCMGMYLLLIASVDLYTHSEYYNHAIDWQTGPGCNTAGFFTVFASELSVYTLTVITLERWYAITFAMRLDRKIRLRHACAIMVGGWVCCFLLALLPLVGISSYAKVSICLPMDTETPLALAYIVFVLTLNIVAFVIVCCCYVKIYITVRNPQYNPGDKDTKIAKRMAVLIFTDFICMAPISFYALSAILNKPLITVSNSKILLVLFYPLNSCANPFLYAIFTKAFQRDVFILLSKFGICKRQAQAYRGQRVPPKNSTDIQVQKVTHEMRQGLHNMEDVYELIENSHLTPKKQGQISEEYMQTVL
Chain of Retinoic acid receptor RXR-alpha (Homo sapiens) (P19793 whole entry, looked up): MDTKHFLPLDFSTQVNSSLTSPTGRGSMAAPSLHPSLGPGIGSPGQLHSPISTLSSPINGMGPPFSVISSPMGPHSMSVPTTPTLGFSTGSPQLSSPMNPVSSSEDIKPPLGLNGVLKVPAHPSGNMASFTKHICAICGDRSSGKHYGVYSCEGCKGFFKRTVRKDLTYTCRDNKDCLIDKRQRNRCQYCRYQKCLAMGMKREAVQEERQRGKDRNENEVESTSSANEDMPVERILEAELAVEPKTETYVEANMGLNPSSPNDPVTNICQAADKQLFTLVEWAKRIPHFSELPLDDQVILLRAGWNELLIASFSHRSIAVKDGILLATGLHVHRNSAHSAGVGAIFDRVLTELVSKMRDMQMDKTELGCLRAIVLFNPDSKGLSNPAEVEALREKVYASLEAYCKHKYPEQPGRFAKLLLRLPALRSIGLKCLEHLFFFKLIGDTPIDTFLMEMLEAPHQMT
Chain of Luciferin 4-monooxygenase (Photinus pyralis) (P08659 whole entry, looked up): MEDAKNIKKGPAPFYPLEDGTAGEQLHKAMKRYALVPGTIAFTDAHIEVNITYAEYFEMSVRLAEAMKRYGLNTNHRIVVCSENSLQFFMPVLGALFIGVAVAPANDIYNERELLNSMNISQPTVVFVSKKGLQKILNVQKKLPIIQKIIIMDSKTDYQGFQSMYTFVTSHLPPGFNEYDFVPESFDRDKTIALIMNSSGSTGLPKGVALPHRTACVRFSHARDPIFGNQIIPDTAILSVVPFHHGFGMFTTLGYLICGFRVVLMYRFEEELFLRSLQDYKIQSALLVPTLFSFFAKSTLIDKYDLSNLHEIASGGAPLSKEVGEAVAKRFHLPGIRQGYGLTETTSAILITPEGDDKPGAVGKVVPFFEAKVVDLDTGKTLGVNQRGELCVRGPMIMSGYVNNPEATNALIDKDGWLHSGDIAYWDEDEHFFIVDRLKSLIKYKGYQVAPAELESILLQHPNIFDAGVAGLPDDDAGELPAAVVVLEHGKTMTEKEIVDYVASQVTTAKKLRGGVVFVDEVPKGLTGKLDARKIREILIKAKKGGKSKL

As for `COP(=S)(OC)Oc1ccc(SC)c(C)c1`, the Potency entry in test [1], in [4], in test [6], in test [7], in test [8] and in test [9] was “inactive” throughout. Besides, the Potency result in [11] was “inactive”. Moreover, the call in [2] and in [3] was inactive. Also, the Potency was 19.3 µM (active) in test [5]; 60.4 µM (active) and 54.5 µM (active) and 23.7 µM (active) in [10].

Consider `CCCOC(=O)c1ccccc1C(=O)OCCC`, for which the Potency result in [1], in test [6], in test [12], in [7], in [8] and in [11] was “inactive” each time. The compound was classed as inactive in [2] and in test [3].

Turning to `O=C(O)CCCc1ccc(N(CCCl)CCCl)cc1`, the Potency result in test [1], in test [6], in [12], in test [7], in [8] and in [11] was “inactive” each time. In addition, the result in [2] and in test [3] was inactive.

In the case of `O=C(O)C(Br)Br`, the Potency result in test [1], in test [6], in test [12], in [7], in [8] and in test [9] was “inactive” throughout. Moreover, the Potency entry in test [10] and in [11] was “inactive” throughout. In addition, the result in [2] and in test [3] was inactive.

In the case of `CC(C)CCCCCCOC(=O)c1ccccc1C(=O)OCCCCCCC(C)C`, the Potency entry in test [1], in test [6], in [12], in [7], in test [8] and in test [9] was “inactive” throughout. The Potency result in test [10], in test [11] and in [13] was “inactive” throughout. Besides, the call in test [2] and in [3] was inactive.

As to `Cc1cccc(N)c1`, the Potency entry in [1], in test [5], in test [6], in test [12], in [7] and in [8] was “inactive” throughout. Also, the Potency entry in test [9], in [10], in test [11] and in test [14] was “inactive” throughout. For the same compound, the compound was classed as inactive in test [2] and in test [3].

In the case of `CC(C)(C)C(=O)CCl`, the Potency result in test [1], in [6], in test [12], in test [7], in test [8] and in test [11] was “inactive” throughout. Further, the Potency entry in test [14] and in test [13] was “inactive” each time. The compound was classed as inactive in [2] and in test [3].

Take `Cc1ccccc1N`: the Potency entry in test [1], in [6], in [12], in [7], in test [8] and in test [9] was “inactive” in each case. For the same compound, the Potency result in test [10] and in [11] was “inactive” throughout. In addition, the outcome in test [2] and in test [3] was inactive.

Consider `OCc1ccco1`, for which the Potency result in test [1] is “inactive and 5.49 µM (active)”. Also, the outcome in [2] and in test [3] was inactive. Also, the Potency result in [6], in test [12], in test [7], in [8], in test [9] and in [10] was “inactive” each time. In addition, the Potency result in test [11], in test [14] and in test [13] was “inactive” each time.

Consider `OCCCCO`, for which the Potency result in test [1], in test [4], in [5], in test [6], in [7] and in [8] was “inactive” in each case. The Potency result in [9], in [10], in test [11] and in [14] was “inactive” throughout. Besides, the compound was called inactive in test [2] and in test [3].

Turning to `CCOP(=S)(OCC)Oc1cc(C)nc(C(C)C)n1`, the Potency entry in test [1], in test [6], in test [12], in [7], in [8] and in test [9] was “inactive” in each case. Besides, the Potency result in [10], in test [11] and in test [13] was “inactive” each time. Besides, the outcome in test [2] and in test [3] was inactive.

Consider `NNc1ccccc1`, for which the Potency result in test [1], in test [12], in test [7], in test [8], in test [9] and in test [11] was “inactive” in each case. Besides, the Potency result in [13] was “inactive”. The call in [2] and in test [3] was inactive. For the same compound, the Potency in test [10] is 48 µM (active) and 68.5 µM (active).
